{"source": "PubChem BioAssay", "note": "Values without a mark were called inactive. The list shows a part of the results. Calls of active or inactive are those of the source. Cut-off read from the data, not from the text of the source, unless noted: active = inhibition above about 28%; inactive = the rest."}
{"target": "Photoreceptor-specific nuclear receptor (Homo sapiens) (UniProt Q9Y5X4)", "sequence (Q9Y5X4 whole entry, looked up)": "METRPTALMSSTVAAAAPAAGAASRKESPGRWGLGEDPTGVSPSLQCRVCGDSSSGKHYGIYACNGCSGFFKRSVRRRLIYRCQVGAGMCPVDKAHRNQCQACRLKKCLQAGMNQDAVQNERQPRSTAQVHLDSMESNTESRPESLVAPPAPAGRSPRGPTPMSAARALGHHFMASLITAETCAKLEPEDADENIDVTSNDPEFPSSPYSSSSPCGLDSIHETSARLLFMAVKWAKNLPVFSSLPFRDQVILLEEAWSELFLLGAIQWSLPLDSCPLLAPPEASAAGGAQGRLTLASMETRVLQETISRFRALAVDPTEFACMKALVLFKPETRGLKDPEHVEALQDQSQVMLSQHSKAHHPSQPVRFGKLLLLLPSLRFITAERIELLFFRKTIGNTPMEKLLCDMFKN", "assay": "retest of NR2E3-NCOR disrupting agonists – cell-based, luminescence, CHO-S two-hybrid, confirmation (AID 624378;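 active = average inhibition above a cutoff equal to the mean inhibition of all tested compounds plus one SD, cut at about 70% in these data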;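 note: 0% = DMSO in NR2E3 cells and 100% = DMSO in cells lacking NR2E3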)", "conditions": "CHO-S mammalian two-hybrid NR2E3-NCOR, luciferase luminescence; at 3.98 µM; stronger effect = higher value"}
{"smiles": "Cn1nccc1C(=O)NC1CCCc2c1cnn2-c1ccccc1F", "note": "(stereo not given)", "inhibition": "93.7% (active)"}
{"smiles": "CCN(CC)S(=O)(=O)c1ccc(N(C)Cc2ccc(C(F)(F)F)cc2)nc1", "inhibition": "34.6%"}
{"smiles": "COc1ccc(CC(=O)Nc2nc(-c3ccc(F)c(F)c3)cs2)cc1OC", "inhibition": "98% (active)"}
{"smiles": "COc1cccc(CNc2nc(NCc3ccccc3OC)nc3ccsc23)c1", "inhibition": "82% (active)"}
{"smiles": "OC[C@@H]1CN(Cc2ccc(-c3ccccc3)cc2)C[C@H](n2cnc3c(NC4CCCC4)ncnc32)O1", "inhibition": "94.9% (active)"}
{"system": "not listed separately", "assay": "nonselective effects on VP16 transactivation – cell-based, luminescence, CHO-S, high throughput, counter-screen for NR2E3 agonist project, confirmation (AID 624379;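 active = mean inhibition above a cutoff equal to the average over all tested compounds plus one standard deviation, cut at about 70% in these data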;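 note: luciferase from a UAS reporter driven by GAL4-VP16 transactivation; 0% = DMSO with VP16-transfected cells and 100% = DMSO with cells lacking VP16; higher means less reporter light so more repression of VP16 activity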)", "conditions": "CHO-S GAL4-VP16 luciferase reporter, at 3.98 µM, stronger effect = higher value"}
{"smiles": "Cn1nccc1C(=O)NC1CCCc2c1cnn2-c1ccccc1F", "note": "(stereo not given)", "inhibition": "86.2% (active)"}
{"smiles": "CCN(CC)S(=O)(=O)c1ccc(N(C)Cc2ccc(C(F)(F)F)cc2)nc1", "inhibition": "41.8%"}
{"smiles": "COc1ccc(CC(=O)Nc2nc(-c3ccc(F)c(F)c3)cs2)cc1OC", "inhibition": "81.8% (active)"}
{"smiles": "COc1cccc(CNc2nc(NCc3ccccc3OC)nc3ccsc23)c1", "inhibition": "61.6%"}
{"smiles": "OC[C@@H]1CN(Cc2ccc(-c3ccccc3)cc2)C[C@H](n2cnc3c(NC4CCCC4)ncnc32)O1", "inhibition": "78.4% (active)"}
{"system": "not listed separately", "assay": "StAR promoter reporter inhibitors, counter-screen for LRH-1 inverse agonist project, cell-based, luminescence, high throughput (AID 651611)", "conditions": "StAR promoter luciferase reporter counterscreen, at 3.6 µM, stronger effect = higher value"}
{"smiles": "O=C(c1ccccc1)c1ccc2nc(N3CCN(C(=O)c4ccco4)CC3)c3nncn3c2c1", "inhibition": "3.94%"}
{"smiles": "Clc1ccc2c(c1)-c1ccccc1C1=NCCN12", "inhibition": "51.8% (active)"}
{"smiles": "COc1cc(N)c2ncccc2c1Cl", "inhibition": "-0.07%"}
{"smiles": "COc1ccc(OC)c(/C=N/N=C2\\SCC(=O)N2Cc2ccco2)c1", "inhibition": "10.7%"}
{"smiles": "Cc1cccc(C(=O)N[C@H](C(=O)Nc2ncc(C)s2)C(C)C)c1", "inhibition": "35.8% (active)"}
{"smiles": "Cc1cc(C)c(C(N)=O)c(Nc2cccc3ccccc23)n1", "inhibition": "1.09%"}
{"smiles": "Cc1cc2oc(=O)cc(C)c2cc1NC(=O)CCl", "inhibition": "32.9% (active)"}
{"smiles": "O=C(Nc1c(Cl)ccc2nsnc12)c1ccc([N+](=O)[O-])o1", "inhibition": "17.1%"}
{"smiles": "COc1ccc(NC(=O)COc2cccc3c2CCN(C)C3=O)c(OC)c1", "inhibition": "20.5%"}
{"smiles": "CC[n+]1ccc(/C=C/c2ccc(N(C)C)cc2)c2ccccc21", "inhibition": "77.7% (active)"}
{"smiles": "O=C(Nc1cccc(NC(=O)c2ccc([N+](=O)[O-])o2)c1)c1ccco1", "inhibition": "23.5%"}
{"smiles": "O=C(CN1CCN(S(=O)(=O)c2cc(Cl)ccc2Cl)CC1)Nc1ccc2c(c1)OCCO2", "inhibition": "19%"}
{"smiles": "CC(=O)Nc1cc(-c2ccc(F)cc2)cn2c(-c3ccc(S(C)(=O)=O)cc3)cnc12", "inhibition": "12.6%"}
{"smiles": "CC(C)NC(=O)N1Cc2cc(C(=O)NC3CCCC3)nc(-c3cccc(-c4cccnc4)c3)c2[C@@H]1CCO", "inhibition": "24.3%"}
{"smiles": "CC[C@@H](C(=O)[C@@H](C)[C@@H](O)[C@H](C)[C@@H]1O[C@@H]([C@@H](CC)C(=O)O)CC[C@@H]1C)[C@H]1O[C@]2(C=C[C@@H](O)[C@]3(CC[C@@](C)([C@H]4CC[C@](O)(CC)[C@H](C)O4)O3)O2)[C@H](C)C[C@@H]1C", "inhibition": "87% (active)"}
{"smiles": "CCCc1cc(=O)oc2cc(OCC(=O)NCCc3ccc(S(N)(=O)=O)cc3)ccc12", "inhibition": "9.29%"}
{"smiles": "Cc1onc(-c2ccccc2Cl)c1C(=O)O/N=C(\\N)c1ccc([N+](=O)[O-])o1", "inhibition": "10.8%"}
{"smiles": "Cc1c(NC(=S)NC(=O)c2ccc(Cl)cc2)c(=O)n(-c2ccccc2)n1C", "inhibition": "11.3%"}
{"smiles": "COc1ccccc1NC(=O)c1ccc(NC(=O)COC(=O)C(C)C)cc1", "inhibition": "12.5%"}
{"smiles": "O=C(c1ccccc1)N(NC(=O)C(O)(c1ccccc1)c1ccccc1)c1cccc(F)c1", "inhibition": "-4.21%"}
{"smiles": "O=C(Cn1nnc2ccccc2c1=O)Nc1ccc2c(c1)CCC2", "inhibition": "-34.8%"}
{"smiles": "O=C(Nc1ccc(Cc2ccncc2)cc1)c1ccc([N+](=O)[O-])o1", "inhibition": "16.6%"}
{"smiles": "COc1cccc(C2c3cc4c(cc3OC(N3CCCC3)C2C)OCO4)c1O", "note": "(stereo not given)", "inhibition": "55% (active)"}
{"smiles": "O=C(COC(=O)c1ccccn1)Nc1cccnc1Cl", "inhibition": "3.58%"}
{"smiles": "Cc1cc([N+](=O)[O-])ccc1NC(=O)CSc1nnc(C)n1C", "inhibition": "-1.6%"}
{"smiles": "NS(=O)(=O)c1ccc(O)c(NC(=O)c2ccc([N+](=O)[O-])o2)c1", "inhibition": "13.8%"}
{"smiles": "Cc1ccc(S(=O)(=O)N2CCc3ccccc3CC2)cc1", "inhibition": "39.2% (active)"}
{"smiles": "O=[N+]([O-])c1ccc(COc2cccc(CNc3ccc(Br)cc3)c2)cc1", "inhibition": "3.67%"}
{"smiles": "O=C(NCCCc1ccccc1)c1cc([N+](=O)[O-])ccc1Cl", "inhibition": "23.3%"}
{"smiles": "Cc1ccc[n+](CC(=O)Nc2ccc(Cl)c([N+](=O)[O-])c2)c1", "inhibition": "9.69%"}
{"smiles": "Cc1ccc(NC(=O)CSc2nnc(CCCCCNC(=O)OC(C)(C)C)o2)c(C)c1", "inhibition": "12.2%"}
{"smiles": "CC(=O)N1CCN(c2ccc(NCc3ccc(C)cc3)cc2)CC1", "inhibition": "1.04%"}
{"smiles": "CC1(C)Cc2ccccc2-c2nnnn21", "inhibition": "3.18%"}
{"smiles": "Cc1ccc(Cl)cc1NC(=O)COC(=O)CC(C)(C)C", "inhibition": "28.3% (active)"}
{"smiles": "O=C(Nc1cccc2ccccc12)c1ccc([N+](=O)[O-])o1", "inhibition": "27.4%"}
